# PubChem BioAssay AID430 (Sanford-Burnham Center for Chemical Genomics, 2006)
# The whole screen tested about 63,000 compounds, of which about 1,100 (1.7%) were called active. Shown is part of a subset that was picked to be rich in actives. Measured potencies and affinities stand elsewhere. A number with no mark means an inactive call. No stated cut-off is given here; in the data, active means cytotoxicity above about 50%; inactive means the rest.
# Assay: HPDE-C7 pancreatic duct cell viability loss – fluorescence, HTS (AID 430);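 further: cells exposed to compound for 48 hours before viability readout; 0% = vehicle and 100% = reference cytotoxic drug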
# Details: HPDE-C7 pancreatic duct cells viability, at 10 µM, stronger effect = higher value
row,Structure (SMILES),cytotoxicity
1,COC(=O)C1=C(C)OC(N)=C(C#N)C1c1ccc(OC)c(OC)c1OC (stereo not drawn),-14.9%
2,CCn1c2ccccc2c2nnc(SCCCn3c(=O)[nH]c4ccccc43)nc21,-2.7%
3,O=C(CN1C(=O)CSC1=O)NCc1ccccc1,8.1%
4,CCOC(=O)c1[nH]c2ccc(F)cc2c1NC(=O)CN1CCN(C/C=C/c2ccccc2)CC1,64.9% (active)
5,CC(C)n1c(SCC(N)=O)nc2c1c(=O)n(C)c(=O)n2C,-8.7%
6,O=C(CSc1nnc(-c2ccco2)c(-c2ccco2)n1)Nc1ccccc1,9.9%
7,Cc1ccc(Nc2cc(C)nn2-c2nc(C)cc(=O)[nH]2)cc1,102% (active)
8,N#C/C(=C(/O)COC(=O)c1ccc2c(c1)OCCO2)c1nc2ccccc2[nH]1,24.1%
9,CC(C)(C)NS(=O)(=O)c1ccc2nc(NC(=O)Cc3cccs3)sc2c1,68.7% (active)
10,COc1ccc(-c2nc(CN3CCC(C(=O)NC(C)C)CC3)c(C)o2)cc1OC,-10.9%
11,O=C(Nc1cccnc1)c1cc2nc(C3CC3)cc(C(F)(F)F)n2n1,-15.8%
12,Cc1cc(NC(=O)CSc2nnc3c(C)cc4c(C)ccc(C)c4n23)no1,64.6% (active)
13,O=C(c1ccc(F)cc1)C1CCN(CCn2c(=O)[nH]c3ccccc3c2=O)CC1,5.4%
14,Cc1cccc(N2CCN(C(=O)c3cn(C)c(=O)c4c3c3ccccc3n4C)CC2)c1C,53.7% (active)
15,O=C(NC1c2ccccc2-c2ccccc21)N1CCOCC1,1.5%
16,COc1ccc(OC)c(C2C(C#N)=C(N)Oc3cc(N)ccc32)c1 (stereo not drawn),-0.7%
17,CCN(CC)S(=O)(=O)c1cccc(-c2nnc(SCC#N)n2Cc2ccccc2)c1,3.5%
18,CCNc1ccc2c(Cl)cc(=O)oc2c1,-2%
19,COC(=O)Nc1nc2ccc(C(=O)c3ccccc3)cc2[nH]1,69.2% (active)
20,CCOC(=O)c1ccccc1NC(=O)c1c(O)c2ccccc2n(CC)c1=O,-9.2%
21,CCCCOc1ccccc1NC(=O)CC1Nc2ccccc2NC1=O (stereo not drawn),-9.1%
22,COc1cccc(NC(=O)CNC(=O)c2ccc(F)cc2)c1,-1%
23,O=C(c1c(Cl)nc2sccn12)N1CCN(c2cccc(Cl)c2)CC1,75% (active)
24,O=S(=O)(c1ccccc1)N1CCN(C2CCN(Cc3ccccc3)CC2)CC1,22.9%
25,CS(=O)(=O)Nc1ccccc1C(=O)Nc1cccc(Cl)c1,5.3%
26,COc1ccc(S(=O)(=O)N2CCN(c3ncnc4c(-c5ccccc5)nsc34)CC2)cc1,5.6%

row,Structure (SMILES),cytotoxicity
1,CCN1CCN(Cc2cc(=O)oc3cc(C)cc(C)c23)CC1,2.1%
2,COc1cc(C)c(Br)cc1S(=O)(=O)N1CCOCC1,-9.6%
3,Cn1c(SCc2c(F)cccc2Cl)nnc1-c1cccs1,-2.8%
4,COc1ccc(C)cc1S(=O)(=O)N(CC(=O)O)c1ccccc1,-0.9%
5,COc1nc(Nc2cccc(C(F)(F)F)c2)nc(OC)n1,-28.1%
6,Cc1cccc(-c2nnc(-c3ccc(N)cc3)o2)c1,-2%
7,O=C1CC(c2cccs2)c2cc3c(cc2N1)OCO3 (stereo not drawn),1%
8,CCCCCSc1nc2c(cnn2-c2ccccc2)c(=O)[nH]1,57.7% (active)
9,Cc1cccc(OCC(=O)Nc2cc(C)ccc2O)c1,-6%
10,CCOCCCNC(=O)Cn1ncc2c(=O)oc3ccccc3c21,-3.8%
11,Cc1nc(N2CCC(C(N)=O)CC2)c2nnn(Cc3ccccc3)c2n1,4.3%
12,O=C(Nc1ccc(N2CCOCC2)c(Cl)c1)c1ccco1,-5.7%
13,Cn1c(=O)c2c(nc(SCC(=O)N3CCCc4ccccc43)n2C)n(C)c1=O,-17.3%
14,COc1ccc2c(c1)C1(Nc3ccccc3C(=O)N1c1ccccc1)C(=O)N2 (stereo not drawn),-14.8%
15,O=C(CC(SCCO)c1ccc(F)cc1)c1ccco1 (stereo not drawn),3.7%
16,COc1ccccc1OCc1nc(C#N)c(NCc2ccco2)o1,3.4%
17,O=C(NCCC1=CCCCC1)C1CC(=O)N(C2CCCCC2)C1 (stereo not drawn),1.5%
18,Cn1c(=O)c2c(nc(N3CCCCCC3)n2CC(O)COc2ccccc2)n(C)c1=O (stereo not drawn),3.5%
19,CCCOC(=O)Nc1nc2ccccc2o1,-8.2%
20,CCOC(=O)c1[nH]c(C)c(C(=O)Nc2ccc(Cl)cc2)c1C,-8.4%
21,CC1CN(S(=O)(=O)c2ccc(C(=O)Nc3nnc(-c4ccc5c(c4)CCCC5)o3)cc2)CC(C)O1 (stereo not drawn),41.7%
22,O=C(O)C1CCN(c2nc(-c3ccccc3)nc3c2oc2ccccc23)CC1,23.4%
23,CCCOC(=O)CSC1=C(C#N)C(c2ccccc2OCC)C(C#N)C(=O)N1 (stereo not drawn),5.1%
24,O=C(Oc1ccc2ccccc2c1)c1ccco1,5%
25,CCc1nc2ccc(C(=O)NCc3ccco3)cc2nc1CC,1.5%
26,COc1ccc(S(=O)(=O)N2CCOCC2)c(Cl)c1Cl,-17.3%

row,Structure (SMILES),cytotoxicity
1,COc1ccc(NC(=O)c2cc(-c3cc(C)cc(C)c3O)n[nH]2)cc1Cl,59.6% (active)
2,O=C1CC(c2ccco2)CC(O)=C1C=NCCO (stereo not drawn),5.2%
3,O=C(Nc1ccc(-c2nc3ncccc3o2)cc1)c1ccco1,1.1%
4,CC(=O)Nc1ccc(C)cc1NC(C)=O,-3.9%
5,CCCCS(=O)(=O)/C=C\C=C/S(=O)(=O)CCCC,111% (active)
6,O=C(CSc1nnc(-c2cccs2)o1)N1CCOCC1,-10.3%
7,O=C(O)C1CCC(CNCc2cccnc2)CC1 (stereo not drawn),-8.3%
8,O=C(O)c1ccccc1NS(=O)(=O)c1cccc2cccnc12,21.6%
9,Cn1nccc1C(=O)NCCN1C(=O)OC(C)(C)C1(C)O (stereo not drawn),-1.1%
10,Clc1ccc(Cn2ncc3c(NCc4ccco4)ncnc32)c(Cl)c1,51.5% (active)
11,Cc1ccc(C(=O)C2=C(O)C(=O)N(CCCN3CCOCC3)C23C(=O)N(C)c2ccccc23)o1 (stereo not drawn),-20.1%
12,Cc1cc(C)c2c3c(c(-c4ccccc4)n2n1)c(=O)n(C)c(=O)n3C,-6.5%
13,CCOc1ccc2[nH]c(=O)c(CN(Cc3cccs3)Cc3nnnn3C(C)(C)CC)cc2c1,12.9%
14,CCOc1ccc(N(CC(=O)NC(C)(C)C)S(=O)(=O)c2c(C)noc2C)cc1,-7.4%
15,CC1(C)CC(=O)C2=C(C1)NC(Nc1nc3ccccc3o1)=NC21CCCC1,-16.5%
16,Cc1nc(N)sc1-c1csc(Nc2ccccn2)n1,-12.4%
17,CC(=O)Nc1cc(C(=O)N2CCOCC2)ccc1S(=O)(=O)c1ccc(C)cc1,-15.2%
18,Cc1cc(C)n2nc(SCC#N)nc2n1,1.5%
19,CCOc1ccc(N2CC(C(=O)Nc3ccccc3OC)CC2=O)cc1 (stereo not drawn),-2.5%
20,O=C1CC(c2cccc(Cl)c2)Cc2nc(N3CCOCC3)ncc21 (stereo not drawn),-14.6%
21,Cc1cc(N2C(=O)C(=O)/C(=C(/O)c3ccc(F)cc3)C2c2cccc(Br)c2)no1 (stereo not drawn),71.5% (active)
22,O=C(Cn1cc2c(n1)CCCC2)NCCc1ccccc1,-13%
23,Oc1c(CN2CCOCC2)cc(COCc2ccccc2)c2cccnc12,60.7% (active)
24,COc1ccc2c(c1)c1ncnc(N3CCN(Cc4ccc5c(c4)OCO5)CC3)c1n2C,54.9% (active)
25,CC1=C(C(=O)Nc2ccccc2)C(c2ccco2)C(C#N)=C(SCC(=O)OC(C)C)N1 (stereo not drawn),42.1%
26,O=C(Nc1nc(-c2cccs2)cs1)c1ccc(S(=O)(=O)N2CCCCC2)cc1,-6.2%

row,Structure (SMILES),cytotoxicity
1,N#CCCS(=O)(=O)c1nnnn1-c1ccccc1,64.6% (active)
2,COc1ccc(N2CCN(Cc3nc(N)nc(Nc4ccc(C)c(Cl)c4)n3)CC2)cc1,7.9%
3,CC(C)CCn1c(=O)c2ccccc2n2c(CN(C)Cc3ccccc3)nnc12,-12.8%
4,COc1cc(-c2csc(C)n2)ccc1O,-29.1%
5,CCOC(=O)N1CCC(N(C(=O)Nc2ccccc2)C(C)CC)CC1 (stereo not drawn),-4.7%
6,Cc1nc(C)c(-c2csc(NCc3ccco3)n2)s1,-21.6%
7,COc1ccc(C(=O)c2sc(NC(C)C)nc2N)cc1OC,-6.1%
8,CSc1nc(N)nc(SCC(=O)C23CC4CC(CC(C4)C2)C3)c1C#N,74% (active)
9,CCCn1c(=O)c(C(=O)NCc2ccccn2)c(O)c2ccccc21,-12.9%
10,COc1ccccc1NC(=O)N(Cc1ccco1)Cc1cc2cccc(C)c2[nH]c1=O,0.1%
11,Cn1c(N2CCCC2)nc2c1c(=O)n(Cc1ccc(Cl)cc1)c(=O)n2C,1.7%
12,Cc1cccc(S(=O)(=O)c2c(N)n(/N=C/c3ccco3)c3nc4ccccc4nc23)c1,26.6%
13,Cc1ccc(S(=O)(=O)Cn2nnnc2C(CC(C)C)N2CCN(C(=O)c3ccco3)CC2)cc1 (stereo not drawn),4.4%
14,COc1ccc(C(=O)OCn2nnc3ccccc3c2=O)cc1OC,6.3%
15,CCCC(=O)Nc1ccc(Cl)c(NC(=O)c2ccco2)c1,-1.6%
16,CC1=C(C(=O)OC2CCCCCC2)C(c2ccc(C)o2)C2=C(CCCC2=O)N1 (stereo not drawn),-13.9%
17,CCOC(=O)c1sc(NC(=O)CSc2ncn(-c3ccccc3)n2)nc1C,70.4% (active)
18,c1coc(CNc2ncnc3sc4c(c23)CCCCC4)c1,-10.2%
19,CCC1CCCCN1S(=O)(=O)c1ccc(C(=O)Nc2nnc(-c3cccs3)o2)cc1 (stereo not drawn),37.7%
20,CCn1ncc(C2=NOC(C(=O)NCc3ccc(Cl)cc3)C2)c1C (stereo not drawn),65.1% (active)
21,Cc1cc(C)c2c(c1)cc(C)c1nnc(SCC(=O)Nc3cc(C)on3)n12,20.4%
22,COc1ccc(C(=O)Oc2ccc(C(C)=O)cc2)c(OC)c1,13.4%
23,CC1(C)Cc2c(c(N3CCOCC3)nc3sc(C(=O)N4CCCCC4)c(N)c23)CO1,-5.3%
24,CCCCOC(=O)CSc1nc(N)c(C#N)c(-c2ccc(OC)cc2)c1C#N,-16%
25,O=C(c1cc(-c2cccs2)on1)N1CCN(c2ccccc2)CC1,51.3% (active)
